Structures can show the parent of a compound that is named as a salt. ± gives the standard deviation or the standard deviation of the averaged measurements.
What was measured:
Details in all cases: 25 µM; exposure: 24-48 hpf
[1] = tested on: Danio rerio Tg(wt1b:EGFP) embryo, pronephros; assay: glomerular separation, fold change vs DMSO control; higher = glomeruli further apart (abnormal)
Outline: (§1)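 In HEPES-buffered E3 with 0.003% PTU and 0.5% DMSO, dechorionated Tg(wt1b:EGFP) zebrafish embryos were exposed to 25 μM compound from 24 to 48 hpf at 28.5°C. Pronephroi were then imaged dorsally at 470 nm in 10 z-slices, in 96-well plates filled with agarose. On maximum projections, a Fiji macro turned 16 manually placed reference points into distances and angles, and values more than 2 SD from the feature mean were excluded. Features are fold changes relative to the mean of DMSO-treated embryos from the same day.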

[2] = tested on: Danio rerio Tg(wt1b:EGFP) embryo, pronephros; assay: glomerular width (mean of left and right), fold change vs DMSO control; higher = wider glomerulus
Outline: as §1

[3] = tested on: Danio rerio Tg(wt1b:EGFP) embryo, pronephros; assay: fraction of imaged embryos annotated as normal kidney; higher = less nephrotoxic; extreme values may be limits of the assay
Outline: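 Embryos of the Tg(wt1b:EGFP) zebrafish line were dechorionated and held in 12-well plates with 25 μM compound in 0.5% DMSO and 5 mM HEPES-buffered E3 containing 0.003% PTU, from 24 to 48 hpf at 28.5°C. Larvae were then anaesthetised with tricaine, set dorsal side up in agarose-filled 96-well plates, and their pronephroi imaged by widefield fluorescence at 470 nm over 10 z-slices. Each value is the fraction of embryos per treatment placed in the normal-kidney category after manual annotation of maximum projections.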

[4] = tested on: Danio rerio Tg(wt1b:EGFP) embryo, pronephros; assay: pronephric angle neck segment to proximal convoluted tubule (mean of left and right), fold change vs DMSO control; higher = larger pronephric angle
Outline: as §1

Structure (SMILES)	glomerular separation [1]	glomerular width [2]	fraction of imaged embryos annotated as normal kidney [3]	pronephric angle neck segment [4]
C[C@H](CCC(=O)O)[C@H]1CC[C@H]2[C@@H]3C(=O)C[C@@H]4CC(=O)CC[C@]4(C)[C@H]3CC(=O)[C@]12C [Dehydrocholic acid]	0.9 ± 0.25	0.978 ± 0.07	0.833	0.984 ± 0.029
CC(C)(C(=O)c1cccnc1)c1cccnc1 [Metyrapone]	0.85 ± 0.27	0.961 ± 0.039	0.9	1.03 ± 0.076
CC(C)(C)NCC(O)c1ccc(O)c(CO)c1 (stereo not given) [Salbutamol]	1.15 ± 0.52	1.05 ± 0.013	0.833	1.04 ± 0.041
CC(C)(Oc1ccc(C2CC2(Cl)Cl)cc1)C(=O)O (stereo not given) [Ciprofibrate]	1.25 ± 0.62	0.934 ± 0.023	0.818	1.082 ± 0.0058
C=C1c2cccc(O)c2C(=O)C2=C(O)[C@]3(O)C(=O)C(C(N)=O)=C(O)[C@@H](N(C)C)[C@@H]3[C@@H](O)[C@H]12 [Methacycline hydrochloride]	0.724 ± 0.4	1.11 ± 0.0095	0.818	0.984 ± 0.018
CSc1ccc2c(c1)C(N1CCN(C)CC1)Cc1ccccc1S2 (stereo not given) [Methiothepin maleate]	1.06 ± 0.38	1.01 ± 0.045	0.833	0.976 ± 0.034
C/C(=C\C(=O)OCCCCCCCCC(=O)O)C[C@@H]1OC[C@H](C[C@@H]2O[C@H]2[C@@H](C)[C@H](C)O)[C@@H](O)[C@H]1O [Mupirocin]	0.88 ± 0.41	1.01 ± 0.013	0.75	0.985 ± 0.046
CN1Cc2c(N)cccc2C(c2ccccc2)C1 (stereo not given) [Nomifensine maleate]	0.973 ± 0.34	1.04 ± 0.051	1	1.01 ± 0.065
CN(CCOc1ccc(NS(C)(=O)=O)cc1)CCc1ccc(NS(C)(=O)=O)cc1 [Dofetilide]	1.35 ± 0.35	0.982 ± 0.025	0.583	1.01 ± 0.07
CC[C@H]1OC(=O)[C@H](C)[C@@H](O[C@H]2C[C@@](C)(OC)[C@@H](O)[C@H](C)O2)[C@H](C)[C@@H](O[C@@H]2O[C@H](C)C[C@H](N(C)C)[C@H]2O)[C@](C)(O)C[C@@H](C)C(=O)[C@H](C)[C@@H](O)[C@]1(C)O [Erythromycin]	1.19 ± 0.74	1.042 ± 0.0044	0.818	0.9494 ± 0.0015
C[N+]1(C)CCC(=C(c2ccccc2)c2ccccc2)CC1 [Diphemanil methylsulfate]	1.35 ± 0.53	0.992 ± 0.041	0.75	1.02 ± 0.033
CN1CCN(CC(=O)N2c3ccccc3C(=O)Nc3cccnc32)CC1 [Pirenzepine dihydrochloride]	1.19 ± 0.65	0.9891 ± 0.0015	0.75	1.03 ± 0.059
CC(=O)SCC(Cc1ccccc1)C(=O)NCC(=O)OCc1ccccc1 (stereo not given) [Racecadotril]	1.45 ± 0.84	0.819 ± 0.085	0.167	1.365 ± 0.013
C[C@H](Cc1cc2c(c(C(N)=O)c1)N(CCCO)CC2)NCCOc1ccccc1OCC(F)(F)F [Silodosin]	0.726 ± 0.14	0.985 ± 0.067	0.917	0.992 ± 0.028
OCCN1CCN(CCCN2c3ccccc3C=Cc3ccccc32)CC1 [Opipramol dihydrochloride]	0.662 ± 0.23	1.1 ± 0.043	0.75	1.02 ± 0.076
O=C1CC[C@@H](C(=O)N2CSC[C@H]2C(=O)O)N1 [Pidotimod]	1.03 ± 0.42	1.05 ± 0.025	0.917	1.003 ± 0.0016
CC(=O)NS(=O)(=O)c1ccc(N)cc1 [Sulfacetamide sodic hydrate]	0.937 ± 0.25	1.05 ± 0.057	1	0.9887 ± 0.0093
Nc1nc(Cl)nc2c1ncn2[C@H]1C[C@H](O)[C@@H](CO)O1 [Cladribine]	0.896 ± 0.38	0.945 ± 0.021	0.909	1.005 ± 0.0066
CC/C(=C(\c1ccccc1)c1ccc(OCCN(C)C)cc1)c1ccccc1 [Tamoxifen citrate]	0.968 ± 0.33	0.977 ± 0.019	0.833	1.02 ± 0.045
O=C(O)c1cc(=O)c2c(OCC(O)COc3cccc4oc(C(=O)O)cc(=O)c34)cccc2o1 [Cromolyn disodium salt]	0.753 ± 0.22	1.08 ± 0.011	0.909	1.0048 ± 0.00061
CN(N=O)C(=O)N[C@@H](C=O)[C@@H](O)[C@H](O)[C@H](O)CO [Streptozotocin]	0.671 ± 0.14	1.06 ± 0.047	1	1.01 ± 0.025
O=C(O)CCNC(=O)c1ccc(/N=N/c2ccc(O)c(C(=O)O)c2)cc1 [Balsalazide Sodium]	0.832 ± 0.29	1.03 ± 0.012	0.833	1.08 ± 0.012
Cc1c(N(C)C)c(=O)n(-c2ccccc2)n1C [Amidopyrine]	0.645 ± 0.17	1 ± 0.0092	0.917	1.01 ± 0.033
NC(=O)N/N=C/c1ccc([N+](=O)[O-])o1 [Nitrofural]	0.881 ± 0.24	1.02 ± 0.047	1	0.982 ± 0.017
CC(=O)OCC(=O)NCCCOc1cccc(CN2CCCCC2)c1 [Roxatidine Acetate hydrochloride]	1.07 ± 0.37	1 ± 0.03	0.667	1.01 ± 0.06
CC1(C)S[C@@H]2[C@H](NC(=O)[C@H](N)c3ccccc3)C(=O)N2[C@H]1C(=O)O [Ampicillin trihydrate]	0.924 ± 0.41	1.03 ± 0.016	0.917	1.03 ± 0.025
CC(C)NCC(O)COc1cccc2[nH]ccc12 (stereo not given) [Pindolol]	0.674 ± 0.2	0.901 ± 0.021	0.909	0.984 ± 0.025
CNNCc1ccc(C(=O)NC(C)C)cc1 [Procarbazine hydrochloride]	1.02 ± 0.24	0.973 ± 0.017	1	1.084 ± 0.0049

Structure (SMILES)	glomerular separation [1]	glomerular width [2]	fraction of imaged embryos annotated as normal kidney [3]	pronephric angle neck segment [4]
CC1(C)NC(=O)N(c2ccc([N+](=O)[O-])c(C(F)(F)F)c2)C1=O [Nilutamide]	1.14 ± 0.42	1.13 ± 0.035	0.667	0.945 ± 0.013
Cc1cccc(Nc2ccccc2C(=O)O)c1C [Mefenamic acid]	5.08 ± 1.4	0.617 ± 0.064	0	1.63 ± 0.059
CN(C)C(=O)C(CCN1CCC(O)(c2ccc(Cl)cc2)CC1)(c1ccccc1)c1ccccc1 [Loperamide hydrochloride]	1.07 ± 0.32	1.04 ± 0.12	0.667	1.03 ± 0.065
COc1ccc(-c2cc(=O)c3c(O)cc(O[C@@H]4O[C@H](CO[C@@H]5O[C@@H](C)[C@H](O)[C@@H](O)[C@H]5O)[C@@H](O)[C@H](O)[C@H]4O)cc3o2)cc1O [Diosmin]	1.06 ± 0.42	0.996 ± 0.011	0.727	0.974 ± 0.032
CN1CC2c3ccccc3Oc3ccc(Cl)cc3C2C1 (stereo not given) [Asenapine maleate]	0.806 ± 0.35	0.991 ± 0.088	0.583	0.7772 ± 0.0031
COc1ccc2[nH]c([S+]([O-])Cc3ncc(C)c(OC)c3C)nc2n1 (stereo not given) [Tenatoprazole]	1.61 ± 0.86	0.93 ± 0.064	0.917	1.17 ± 0.069
Nc1nc(=O)c2c([nH]1)NC[C@@H](CNc1ccc(C(=O)N[C@@H](CCC(=O)O)C(=O)O)cc1)N2C=O [Folinic acid calcium salt]	0.989 ± 0.3	1.01 ± 0.016	0.583	0.979 ± 0.042
CC(C)(C)C(=O)OCOC(=O)[C@@H]1N2C(=O)[C@@H](/N=C/N3CCCCCC3)[C@H]2SC1(C)C [Pivmecillinam hydrochloride]	0.772 ± 0.17	1.101 ± 0.0091	0.75	1.04 ± 0.012
CC(CN1c2ccccc2Sc2ccccc21)N(C)C (stereo not given) [Promethazine hydrochloride]	0.666 ± 0.15	0.9984 ± 0.0084	0.833	0.994 ± 0.068
CC(=O)CCCCn1c(=O)c2c(ncn2C)n(C)c1=O [Pentoxifylline]	0.678 ± 0.2	0.971 ± 0.032	0.583	0.752 ± 0.033
CC(=O)N[C@@H](CS)C(=O)O [Acetylcysteine]	0.784 ± 0.26	1.035 ± 0.0055	0.917	1.0017 ± 0.00093
CN(C)C/C=C(/c1ccc(Br)cc1)c1cccnc1 [Zimelidine dihydrochloride monohydrate]	0.758 ± 0.25	0.9778 ± 0.0056	0.75	0.971 ± 0.055
C=CCOc1ccccc1OCC(O)CNC(C)C (stereo not given) [Oxprenolol hydrochloride]	0.751 ± 0.34	1.002 ± 0.0059	0.75	1.0054 ± 0.00047
CCN(CC)CCNC(=O)c1cc(Cl)c(N)cc1OC [Metoclopramide monohydrochloride]	0.868 ± 0.25	0.962 ± 0.015	0.833	0.944 ± 0.032
Cc1nnc(NS(=O)(=O)c2ccc(N)cc2)s1 [Sulfamethizole]	0.838 ± 0.34	1.06 ± 0.087	0.667	1.06 ± 0.028
CN(Cc1cnc2nc(N)nc(N)c2n1)c1ccc(C(=O)N[C@@H](CCC(=O)O)C(=O)O)cc1 [Methotrexate]	1.19 ± 0.59	1.0099 ± 0.0002	0.917	0.978 ± 0.014
CCC(C)(CN(C)C)OC(=O)c1ccccc1 (stereo not given) [Amyleine hydrochloride]	1.1 ± 0.77	1.04 ± 0.028	0.833	0.9967 ± 0.0077
Cc1ccc(-c2ncc(Cl)cc2-c2ccc(S(C)(=O)=O)cc2)cn1 [Etoricoxib]	0.967 ± 0.19	1.023 ± 0.0032	0.833	1.04 ± 0.042
CN1CCCC(n2nc(Cc3ccc(Cl)cc3)c3ccccc3c2=O)CC1 (stereo not given) [Azelastine hydrochloride]	0.737 ± 0.21	0.885 ± 0.04	1	1.11 ± 0.024
CO/N=C(\C(=O)N[C@@H]1C(=O)N2C(C(=O)O)=C(COC(N)=O)CS[C@H]12)c1ccco1 [Cefuroxime sodium salt]	1.05 ± 0.35	0.997 ± 0.025	1	0.985 ± 0.025
Nc1ccc(S(=O)(=O)Nc2ccccn2)cc1 [Sulfapyridine]	0.906 ± 0.35	1.07 ± 0.03	0.75	1 ± 0.083
Cc1ncc([N+](=O)[O-])n1CCO [Metronidazole]	1.1 ± 0.31	0.928 ± 0.084	0.917	0.884 ± 0.061
CCS(=O)(=O)CCn1c([N+](=O)[O-])cnc1C [Tinidazole]	0.882 ± 0.35	1.04 ± 0.036	0.833	1.02 ± 0.037
CC(=O)[C@H]1CC[C@H]2[C@@H]3C[C@H](C)C4=CC(=O)CC[C@]4(C)[C@H]3[C@@H](O)C[C@]12C [Medrysone]	1.02 ± 0.44	1.17 ± 0.072	0.417	0.957 ± 0.019
C#C[C@]1(O)CC[C@H]2[C@@H]3CCC4=Cc5oncc5C[C@]4(C)[C@H]3CC[C@@]21C [Danazol]	3.7 ± 1.5	0.592 ± 0.0074	0	1.1 ± 0.12
CC(C)[C@H]1CC[C@H](C(=O)N[C@H](Cc2ccccc2)C(=O)O)CC1 [Nateglinide]	0.985 ± 0.37	1.04 ± 0.024	1	1.08 ± 0.024
CC(=O)OCC(=O)[C@@]12OC(C)(C)O[C@@H]1C[C@H]1[C@@H]3C[C@H](F)C4=CC(=O)C=C[C@]4(C)[C@@]3(F)[C@@H](O)C[C@@]12C [Fluocinonide]	1.04 ± 0.63	1.4 ± 0.044	0.417	1.05 ± 0.067
